Measured values as given in PubChem BioAssay (Tox21).
Results filed as inconclusive are left out. A call without a number means that no potency is given here. Active and inactive are the calls of the source. Calls come from the whole dose curve.

Experiment: qHTS assay to identify small molecule agonists of the progesterone receptor (PR) signaling pathway - cell viability counter screen (AID 1346799); note: nearly all actives have a fitted effect of over 45% in size
Settings: PR-UAS-bla HEK293T viability, CellTiter-Glo luminescence, 16 h; series mostly up to 92.4 µM
Source text: National Center for Advancing Translational Sciences [NCATS]
NIH Chemical Genomics Center [NCGC]
U.S. Environmental Protection Agency [EPA]
National Institutes of Environmental Health Sciences [NIEHS]
National Toxicology Program [NTP]
U.S. Food and Drug Administration [FDA]
Progesterone receptor (PR), a nuclear hormone receptor, plays an important role in development, metabolic homeostasis and reproduction. It is activated by the steroid hormone progesterone. Endocrine disrupting chemicals (EDCs) and their interactions with steroid hormone receptors like PR causes disruption of normal endocrine function. To identify the compounds that stimulate PR signaling, a PR-UAS-bla GripTite cell line i.e. PR-UAS-bla HEK293T (Invitrogen, Carlsbad, CA, USA) containing a beta-lactamase reporter gene under the control of an UAS response element was used to screen Tox21 10K compound library. The cytotoxicity of the Tox21 compound library against the PR-bla cell line was tested in parallel by measuring the cell viability using CellTiter-Glo assay in the same wells.
Tox21 Assay Protocol Summary:
PR-UAS-bla HEK293T cells were dispensed at 3,000 cells/5 uL of assay medium containing 2% charcoal stripped FBS per well into black wall/clear-bottom 1536-well plates using a Multidrop Combi (ThermoFisher Scientific, Waltham, MA) dispenser. After the assay plates were incubated at a 37C and 5% CO2 for 6 hr, 23 nL of compounds dissolved in DMSO, positive controls or DMSO only was transferred to the assay plate by a Pintool station (Kalypsys, San Diego, CA). The plates were incubated at 37C and 5% CO2 for 16 hr. Then 1 uL of LiveBLAzer B/G FRET substrate was added using a Flying Reagent Dispenser (FRD, Aurora Discovery, San Diego, CA), the plates were incubated at room temperature for 2 hours, and fluorescence intensity was measured by an Envision plate reader (PerkinElmer, Shelton, CT). For cell viability readout that measures cytotoxicity, 4 uL/well of CellTiter-Glo reagent was added into the assay plates using a FRD. After 30 min incubation at room temperature, the luminescence intensity in the plates was measured using a ViewLux (PerkinElmer) plate reader.

Row | SMILES | Potency
1 | CC(C)CC(C)CC(O)CC(C)C (stereo not given) | inactive
2 | COC1=CC(=O)C[C@@H](C)[C@]12Oc1c(Cl)c(OC)cc(OC)c1C2=O | inactive
3 | Cc1cccc2ccccc12 | inactive
4 | COC(=O)c1ccc(O)cc1 | inactive
5 | COCC(C)N (stereo not given) | inactive
6 | NCCNc1cccc2ccccc12 | inactive
7 | OCCCc1ccccc1 | inactive
8 | O=C(OCc1ccccc1)c1ccccc1 | inactive
9 | NC(=O)c1ccc([N+](=O)[O-])cc1Cl | inactive
10 | CC(=O)Oc1ccccc1C(=O)O | inactive
11 | Nc1ccc(N=Nc2ccccc2)c(N)n1 | inactive
12 | Cn1cnc2c1c(=O)[nH]c(=O)n2C | inactive
13 | CN/C(=C\[N+](=O)[O-])NCCSCc1ccc(CN(C)C)o1 | inactive
14 | CC(C)(C)NCC(O)c1ccc(O)c(CO)c1 (stereo not given) | inactive
15 | CCOCCO | inactive
16 | CCCCCCCC(=O)OCC(O)CO (stereo not given) | inactive
17 | COCCOCCOC | inactive
18 | CO[C@H]1C=CO[C@@]2(C)Oc3c(C)c(O)c4c(O)c(c(/C=N/N5CCN(C)CC5)c(O)c4c3C2=O)NC(=O)/C(C)=C\C=C[C@H](C)[C@H](O)[C@@H](C)[C@@H](O)[C@@H](C)[C@H](OC(C)=O)[C@@H]1C | inactive
19 | COc1cc(O)c(C(=O)c2ccccc2)cc1S(=O)(=O)O | inactive
20 | O=C(O)CCCCC1CCSS1 (stereo not given) | inactive

Row | SMILES | Potency
21 | N[C@@H](Cc1c[nH]c2ccc(O)cc12)C(=O)O | inactive
22 | Oc1cccc(O)c1 | inactive
23 | CN(C)C=O | inactive
24 | CCn1cc(C(=O)O)c(=O)c2ccc(C)nc21 | inactive
25 | O=c1cc[nH]c(=O)[nH]1 | inactive
26 | C/C=C/c1ccc(O)c(OC)c1 | inactive
27 | CC(O)COc1ccccc1 (stereo not given) | inactive
28 | C=C(C)OC(C)=O | inactive
29 | CCCCCCCCCCCCCC(=O)OC(C)C | inactive
30 | CC(=O)CCC(C)C | inactive
31 | CCCCOCCOCCSC#N | inactive
32 | Cc1c(N(C)CS(=O)(=O)O)c(=O)n(-c2ccccc2)n1C | inactive
33 | N[C@@H](Cc1c[nH]c2ccccc12)C(=O)O | inactive
34 | CC(C)Cc1ccc(C(C)C(=O)O)cc1 (stereo not given) | inactive
35 | CN(C)Cc1cc(CN(C)C)c(O)c(CN(C)C)c1 | inactive
36 | Cc1cccc(C)c1O | inactive
37 | COc1ccc(O)cc1 | inactive
38 | CC(=O)/C=C/C1=C(C)CCCC1(C)C | inactive
39 | C=CC(=O)NC(C)(C)CS(=O)(=O)O | inactive
40 | CC1=NN(c2ccccc2)C(=O)C1 | inactive
